D3 ag = qHTS of D3 Dopamine Receptor Agonist: qHTS | D(3) dopamine receptor (Homo sapiens), P35462 | D3R DiscoveRx beta-arrestin cells, luminescence, 90 min | max activation, % | 410,000 tested, 0.58% active | AID 652048, 2013; in the data active = max activation above about 30%
Target sequence (P35462 whole entry, looked up): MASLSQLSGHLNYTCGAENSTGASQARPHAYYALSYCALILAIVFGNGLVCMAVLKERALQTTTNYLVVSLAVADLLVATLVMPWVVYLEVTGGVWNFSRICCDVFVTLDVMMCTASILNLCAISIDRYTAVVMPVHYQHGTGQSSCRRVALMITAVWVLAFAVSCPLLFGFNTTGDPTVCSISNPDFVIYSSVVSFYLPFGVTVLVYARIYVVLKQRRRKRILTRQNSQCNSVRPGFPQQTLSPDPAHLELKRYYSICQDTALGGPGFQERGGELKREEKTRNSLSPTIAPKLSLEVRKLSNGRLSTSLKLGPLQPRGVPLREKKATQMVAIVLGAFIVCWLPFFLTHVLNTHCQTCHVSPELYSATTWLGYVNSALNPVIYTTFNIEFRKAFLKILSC
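Agonist mode: compounds and dopamine controls were applied to plated cells for 90 min at 37 degrees C after an overnight attachment at 1500 cells/well. Luminescent read-out followed 30 - 60 minutes at room temperature with DiscoveRx detection reagent.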
TDP1 cell noCPT = qHTS for Inhibitors of human tyrosyl-DNA phosphodiesterase 1 (TDP1): qHTS in cells in absence of CPT; AID 686978, 2013; 420,000 tested, 15% active; DT40 Tdp1-/- hTDP1 cells, no CPT, ATP luminescence, 48 h; Potency, µM (series often up to 46.2 µM), actives largely listed as inhibitors; note: nearly all actives have a fitted effect of over 55% in size
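Stably hTDP1-transfected Tdp1-null chicken DT40 cells were treated with library compounds minus camptothecin and grown for at least 48 hr at 37 °C, after which cellular ATP was quantified by luminescence.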
ClpP mod = qHTS Assay for Activators of ClpP; Potency, µM (top dose mostly 57.5 µM); AID 651965, 2013; purified B. subtilis ClpP, FRET peptide cleavage, 20 min; 340,000 tested, 1.9% active; ATP-dependent Clp protease proteolytic subunit (Bacillus subtilis (strain 168)), P80244; active = well fitted falling curve with a large enough effect; inconclusive = small, poorly fitted or top-dose-only effect; inactive = no such curve, though single readings can be large or run the other way; note: the source files actives as falling curves though it sought activators and does not explain the sign; nearly all actives have a fitted effect of over 65% in size
Target sequence (P80244 whole entry, looked up): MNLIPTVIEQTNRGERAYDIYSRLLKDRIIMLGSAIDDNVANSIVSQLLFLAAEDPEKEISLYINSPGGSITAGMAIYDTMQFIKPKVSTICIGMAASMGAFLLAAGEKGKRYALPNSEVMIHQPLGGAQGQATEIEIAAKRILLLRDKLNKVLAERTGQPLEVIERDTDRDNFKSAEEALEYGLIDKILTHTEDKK
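Buffer: 100 mM Tris/HCl pH8, 100 mM KCl, 0.05% low protease BSA, 2.5% glycerol, 0.01% Tween-20. ClpP 10 microg/mL final; 20 min RT; delta FRET normalized to ADEP and DMSO controls.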
DRD3 antagonist = qHTS of D3 Dopamine Receptor Antagonist: qHTS; AID 652054, 2013; D(3) dopamine receptor (Homo sapiens), P35462; 360,000 tested, 2.5% active; max response, negative = inhibition, %; D3R cells, DiscoveRx beta-arrestin luminescence, antagonist mode; active compounds read low; in the data active = max response below about -50%; inconclusive = no clear call, values can overlap the other calls
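Cells plated overnight at 1500 cells/well, then exposed to library compounds with dopamine controls for 90 minutes at 37 degrees C. DiscoveRx reagent added for 30–60 minutes at room temperature; luminescence read, quantitative HTS format.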
TDP1 cell CPT = qHTS for Inhibitors of human tyrosyl-DNA phosphodiesterase 1 (TDP1): qHTS in cells in presence of CPT; chicken DT40 Tdp1-/-;hTDP1 cells + 20 nM CPT, ATP luminescence, 48 h; Potency, µM (highest dose often 46.2 µM), hits mostly inhibitors; 420,000 tested, 12% active; note: nearly all actives have a fitted effect of over 55% in size
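Cell growth measured by CellTiter-Glo luminescence after a minimum 48 h, 37 C compound exposure with 20 nM CPT in Tdp1-knockout DT40 cells stably expressing hTDP1, seeded 400/well; qHTS titration format.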
IL1B secr inh = qHTS for Inhibitors of Inflammasome Signaling: IL-1-beta AlphaLISA Primary Screen; 360,000 tested, 4.7% active; THP-1 LPS/ATP IL-1B secretion, AlphaLISA, 16 h; active compounds read low; AID 743279, 2014; activity change, % at 57.5 µM; in the data active = activity change below about -50%; inconclusive = mostly about -30% to -49%
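Secreted IL-1B measured by AlphaLISA bead assay after 16 h compound exposure of THP-1 cells; compounds (final up to 57.5 uM) added 1 h before LPS (250 ng/mL) and ATP (1.25 mM) stimulation; lower signal means less secretion.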
Each line names hits and unclear results; the compound was inactive in the other large screens. Only some compounds are listed: those with a hit (about 21% of all), similar ones and a draw of the others. Unless noted, calls come from the whole dose curve; as a rule, active = well fitted inhibition curve with a large enough effect; inconclusive = small, poorly fitted or top-dose-only effect; inactive = flat fitted curve, though single readings scatter.

CCOc1ccccc1-c1c2cc(O)c(=O)cc-2oc2cc(O)c(O)cc12	TDP1 cell noCPT inconclusive, DRD3 antagonist -58, TDP1 cell CPT 23µM
COc1ccccc1CN(C)CC(=O)Nc1cccc(S(=O)(=O)N2CCCC2)c1	TDP1 cell noCPT 23.1µM, DRD3 antagonist inconclusive, TDP1 cell CPT inconclusive
CCCc1nc2ccc(Br)cn2c1Cc1ccccc1OC	D3 ag 78, TDP1 cell noCPT 0.82µM, TDP1 cell CPT 1.5µM
CC(C)CSC1=NSC2=NC(=O)/C(=C\c3cccs3)C(=N)N12	TDP1 cell noCPT 20.6µM, TDP1 cell CPT inconclusive, IL1B secr inh -72.5
COc1ccc(C2=C(Nc3ccc(C)cc3C)c3ccccc3C2=O)cc1	TDP1 cell noCPT inconclusive, TDP1 cell CPT 13µM (no result: DRD3 antagonist, IL1B secr inh)
COC(=O)c1cnc(Nc2nc(C(N)Cc3ccccc3)cs2)nc1C(F)(F)F (configuration not stated)	TDP1 cell noCPT 21µM, TDP1 cell CPT 23µM, IL1B secr inh inconclusive
COC(=O)Nc1ncc(CN2CCc3ccccc3C2)s1	DRD3 antagonist -74
N=C1/C(=C/c2cccs2)C(=O)N=C2SN=C(SCc3ccccc3)N12	none
O=C1CN(C(=O)COC(=O)c2ccc([N+](=O)[O-])o2)c2ccccc2N1	none
O=C1ON=C(c2ccccc2)/C1=C/c1ccc(-c2ccccc2[N+](=O)[O-])o1	TDP1 cell noCPT 14.6µM, TDP1 cell CPT 11.6µM, IL1B secr inh -110.4
COc1ccc(CNC/C=C/c2ccccc2)cc1	TDP1 cell noCPT inconclusive, DRD3 antagonist -80, TDP1 cell CPT inconclusive
CC(CCc1ccccc1)NC(=O)C(Cc1ccccc1)NS(=O)(=O)c1cccs1 (configuration not stated)	none
COc1ccc(C2(c3ccc(O)cc3O)CC(c3ccccc3Cl)NC(=S)N2)cc1 (configuration not stated)	TDP1 cell noCPT inconclusive, TDP1 cell CPT inconclusive, IL1B secr inh -90 (no result: ClpP mod)
Cc1ccc(-c2nnc(Nc3ccc(CC(N)=O)cc3)c3ccccc23)cc1S(=O)(=O)NCC1CCCO1 (configuration not stated)	IL1B secr inh inconclusive (no result: ClpP mod)
O=C(CSc1nc2ccc(Nc3nc(N4CCCC4)nc(N4CCCC4)n3)cc2s1)NCc1ccco1	TDP1 cell noCPT 6.5µM, TDP1 cell CPT 5.8µM
O=C(C1CCN(S(=O)(=O)c2cccc3cccnc23)CC1)N1CCc2ccccc21	DRD3 antagonist -52.6, IL1B secr inh inconclusive
O=C(C[N+]1(CC#Cc2ccccc2)CCOCC1)c1ccc(Cl)cc1	TDP1 cell noCPT inconclusive, TDP1 cell CPT inconclusive (no result: ClpP mod)
COc1ccc(/C=N/NC(=O)c2ccc[nH]2)cc1	TDP1 cell noCPT inconclusive
C[C@]12c3[nH]c4ccccc4c3CCN1C(=O)C(CC(=O)NCc1cccc(C(F)(F)F)c1)C[C@@H]2C(=O)N1CCCCC1 (some centres not stated)	TDP1 cell noCPT 15µM, TDP1 cell CPT 21µM, IL1B secr inh -66
Cc1ccc(NC(=O)C(Cc2ccccc2)NS(=O)(=O)c2cccs2)cc1Cl (configuration not stated)	none (no result: DRD3 antagonist, IL1B secr inh)
Cc1ccc(CN2CCSc3ccc(C(=O)NCCc4ccccc4)cc32)cc1	TDP1 cell noCPT 23µM, TDP1 cell CPT 23µM (no result: DRD3 antagonist, IL1B secr inh)
COc1ccc(NC(=O)CCCNC(=O)Cn2cnc3sc(C)c(C)c3c2=O)cc1Cl	none (no result: ClpP mod)
COC(=O)Cc1c(C)nc2nc(NCc3ccc(Br)cc3)[nH]n2c1=O	none (no result: DRD3 antagonist, IL1B secr inh)
Cn1cc(CNCc2ccc(-n3cccn3)cc2)c(-c2ccccc2F)n1	TDP1 cell noCPT 21µM, TDP1 cell CPT inconclusive (no result: ClpP mod)
CCc1cc[n+](-c2nc([O-])sc2C=O)cc1	none
Cc1ccc(C(=O)O/N=C/c2c(N3CCOCC3)n(C)c3ccccc23)cc1	D3 ag 53.4, TDP1 cell noCPT 4.11µM, ClpP mod inconclusive, TDP1 cell CPT 3.26µM
CCc1cccc(NC(=O)C(Cc2ccccc2)NS(=O)(=O)c2cccs2)c1 (configuration not stated)	TDP1 cell noCPT 18µM, TDP1 cell CPT inconclusive (no result: DRD3 antagonist, IL1B secr inh)
Cc1ccc2[nH]c3c(c2c1)CCC3=O	ClpP mod 25µM
CC(C)CC(=O)Nc1ccccc1N1CCN(c2ccc(F)cc2)CC1	TDP1 cell noCPT inconclusive, TDP1 cell CPT 18µM (no result: ClpP mod)

From PubChem BioAssay
